Reference: PubChem BioAssay AID602 (SRMLSC, 2007)
Hit rate of the full screen: of about 85,000 compounds, about 35 (0.04%) were called active. This is one part of a sample in which actives are shown more often than they occur.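 The calls were made as follows: active = viability drop by adding the cancer drug above about 55%, with treated viability meeting a 40% cutoff (limit read from the data); inactive = the rest, inconclusive results apart.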

Assay: reversal of MRP1-mediated doxorubicin resistance, primary screen, H69AR cells, doxorubicin co-treatment (AID 602);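 as to differential viability (reversal): larger differential means the compound sensitizes cells more to doxorubicin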
Conditions: CellTiter-Glo, 72 h, at 10 µM; for differential viability (reversal): stronger effect = higher value
[1] = H69AR cells + 2 uM doxorubicin, measured here: viability with 2 uM doxorubicin, stronger effect = lower value
[2] = H69AR cells, measured here: cytotoxicity without doxorubicin

SMILES: CSc1ccccc1NC(=O)c1cc(C2CC2)on1
- differential viability (reversal) (H69AR cells + 2 uM doxorubicin): -6.53% (inactive)
- viability [1]: 97.2%
- viability [2]: 90.7%

SMILES: O=C1CSC(c2cccc(F)c2)N1c1ccc(O)cc1 (stereo not given)
- differential viability (reversal) (H69AR cells + 2 uM doxorubicin): 12.3% (inactive)
- viability [1]: 88.2%
- viability [2]: 101%

SMILES: Cc1nnc(SCC(=O)NC2CCCC2)s1
- differential viability (reversal) (H69AR cells + 2 uM doxorubicin): 7.72% (inactive)
- viability [1]: 107%
- viability [2]: 115%

SMILES: CCc1ccc2c(c1)C1(NN=C(c3ccccc3)S1)C(=O)N2 (stereo not given)
- differential viability (reversal) (H69AR cells + 2 uM doxorubicin): -18.7% (inactive)
- viability [1]: 34%
- viability [2]: 15.2%

SMILES: C=CCc1ccc(OCCOc2cccc(/C=N/n3cnnc3)c2)c(OC)c1
- differential viability (reversal) (H69AR cells + 2 uM doxorubicin): 9.09% (inactive)
- viability [1]: 71.3%
- viability [2]: 80.3%

SMILES: CS(=O)(=O)N(CC(=O)Nc1ccc(Cl)c(Cl)c1)C1CCCCC1
- differential viability (reversal) (H69AR cells + 2 uM doxorubicin): -18.2% (inactive)
- viability [1]: 34.8%
- viability [2]: 16.6%

SMILES: CS(=O)(=O)N(Cc1ccc(Cl)cc1)c1ccc(C(=O)NCCSCc2ccco2)cc1
- differential viability (reversal) (H69AR cells + 2 uM doxorubicin): -17.6% (inactive)
- viability [1]: 111%
- viability [2]: 93.7%

SMILES: COC(=O)CNC(=O)c1ccccc1F
- differential viability (reversal) (H69AR cells + 2 uM doxorubicin): -4.37% (inactive)
- viability [1]: 89.6%
- viability [2]: 85.2%

SMILES: CCN(c1ccccc1)S(=O)(=O)c1ccc(NC(=O)C(C)(C)C)cc1
- differential viability (reversal) (H69AR cells + 2 uM doxorubicin): -29.8% (inactive)
- viability [1]: 64.7%
- viability [2]: 34.8%

SMILES: Cc1ccc(-n2ncc3c(=O)n(-c4ccc(C)c(C)c4)c(-c4ccco4)nc32)cc1
- differential viability (reversal) (H69AR cells + 2 uM doxorubicin): -39.7% (inactive)
- viability [1]: 71%
- viability [2]: 31.3%

SMILES: CCOC(=O)c1c(N)sc(C(C)=O)c1C
- differential viability (reversal) (H69AR cells + 2 uM doxorubicin): 11.1% (inactive)
- viability [1]: 81.7%
- viability [2]: 92.8%

SMILES: Cc1cccn2c(=O)c(/C=C(\C#N)S(=O)(=O)c3ccc(Cl)cc3)c(N3CCC(C(N)=O)CC3)nc12
- differential viability (reversal) (H69AR cells + 2 uM doxorubicin): -6.85% (inactive)
- viability [1]: 89%
- viability [2]: 82.2%

SMILES: Cc1ccc(S(=O)(=O)NCC(=O)N2CCN(c3ccccn3)CC2)cc1
- differential viability (reversal) (H69AR cells + 2 uM doxorubicin): 14.2% (inactive)
- viability [1]: 87.1%
- viability [2]: 101%

SMILES: CC(=O)c1ccc2c(c1)c1ccccc1n2CC(C)C
- differential viability (reversal) (H69AR cells + 2 uM doxorubicin): -0.04% (inactive)
- viability [1]: 73.3%
- viability [2]: 73.2%

SMILES: Cc1[nH]n(-c2cccc(Cl)c2)c(=O)c1/C=N/n1c(C)nc2ccccc2c1=O
- differential viability (reversal) (H69AR cells + 2 uM doxorubicin): -32.9% (inactive)
- viability [1]: 62%
- viability [2]: 29.1%

SMILES: CC1(C)COC(c2cccn2Cc2ccccc2Cl)=N1
- differential viability (reversal) (H69AR cells + 2 uM doxorubicin): 13.1% (inactive)
- viability [1]: 90.7%
- viability [2]: 104%

SMILES: Cc1cc(NC(=O)CSc2nc(C(C)C)nc3sc4c(c23)CCC(C)C4)no1 (stereo not given)
- differential viability (reversal) (H69AR cells + 2 uM doxorubicin): -2.83% (inactive)
- viability [1]: 8.84%
- viability [2]: 6.01%

SMILES: COC(=O)CSc1snnc1-c1ccc(Cl)c(Cl)c1
- differential viability (reversal) (H69AR cells + 2 uM doxorubicin): 8.05% (inactive)
- viability [1]: 89.3%
- viability [2]: 97.3%

SMILES: Cc1ccc(O)c(CNc2nc3ccccc3n2C)c1
- differential viability (reversal) (H69AR cells + 2 uM doxorubicin): 3.81% (inactive)
- viability [1]: 84.6%
- viability [2]: 88.4%

SMILES: Cc1cc(C)n(-c2nnc(C)n2NC(=O)c2cccc(Cl)c2)n1
- differential viability (reversal) (H69AR cells + 2 uM doxorubicin): -4.55% (inactive)
- viability [1]: 92.7%
- viability [2]: 88.1%

SMILES: CC(C)NC(=O)CSc1ccccc1C(=O)NCc1ccc2c(c1)OCO2
- differential viability (reversal) (H69AR cells + 2 uM doxorubicin): 5% (inactive)
- viability [1]: 91.7%
- viability [2]: 96.7%

SMILES: O=c1c2ccccc2nc2n1C1(CCCCC1)Cc1ccccc1-2
- differential viability (reversal) (H69AR cells + 2 uM doxorubicin): -4.43% (inactive)
- viability [1]: 88.2%
- viability [2]: 83.7%

SMILES: CCCNC(=O)c1ccccc1NC(=O)CSCc1ccc(OC)cc1
- differential viability (reversal) (H69AR cells + 2 uM doxorubicin): 16.1% (inactive)
- viability [1]: 67.8%
- viability [2]: 83.9%

SMILES: CCn1nccc1C(=O)Nc1ccc(Cl)c(Cl)c1
- differential viability (reversal) (H69AR cells + 2 uM doxorubicin): 8.65% (inactive)
- viability [1]: 68.4%
- viability [2]: 77%

SMILES: COc1ccc(C(C#N)N2N=C(C)CC2(C)C)cc1 (stereo not given)
- differential viability (reversal) (H69AR cells + 2 uM doxorubicin): 15.2% (inactive)
- viability [1]: 89.1%
- viability [2]: 104%
